# Test results taken from PubChem BioAssay AID624273 (Broad Institute, 2012).
# The whole screen tested about 1,000 compounds, of which about 230 (23%) were called active. Another 1% or so got no clear call; they are omitted. Some of the results follow. Measured potencies and affinities stand elsewhere. Unmarked numbers belong to inactive results. No rule for the calls is given here.
# Target: Long-chain-fatty-acid--AMP ligase FadD28 (Mycobacterium tuberculosis (strain ATCC 25618 / H37Rv)) (UniProt P9WQ59)
# Test: inhibitors of FadD28 bisubstrate probe binding, dose response, biochemical, fluorescence polarization, cherry-pick (AID 624273)
# Conditions: series mostly up to 50 µM; activity change, negative = inhibition: at the top concentration
# Sequence of Long-chain-fatty-acid--AMP ligase FadD28 (Mycobacterium tuberculosis (strain ATCC 25618 / H37Rv)) (P9WQ59 whole entry, looked up): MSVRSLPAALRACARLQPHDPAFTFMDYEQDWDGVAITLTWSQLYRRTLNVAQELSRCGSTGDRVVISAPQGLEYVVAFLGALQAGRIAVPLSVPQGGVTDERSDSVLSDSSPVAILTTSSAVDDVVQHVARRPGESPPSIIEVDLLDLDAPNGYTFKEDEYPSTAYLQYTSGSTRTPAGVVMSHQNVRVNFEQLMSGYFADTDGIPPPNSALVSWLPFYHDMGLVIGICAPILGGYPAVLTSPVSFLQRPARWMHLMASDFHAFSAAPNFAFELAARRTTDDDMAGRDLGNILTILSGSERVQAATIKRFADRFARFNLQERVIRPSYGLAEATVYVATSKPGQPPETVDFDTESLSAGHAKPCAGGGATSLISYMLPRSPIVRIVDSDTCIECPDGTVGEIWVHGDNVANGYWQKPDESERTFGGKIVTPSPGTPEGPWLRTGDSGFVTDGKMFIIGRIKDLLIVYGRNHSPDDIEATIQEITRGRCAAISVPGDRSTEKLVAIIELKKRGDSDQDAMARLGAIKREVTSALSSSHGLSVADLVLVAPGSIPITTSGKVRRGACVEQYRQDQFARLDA
row,SMILES,"activity change, negative = inhibition"
1,CC(=O)Nc1ccc(OC(F)(F)C(F)F)c(NC(C)=O)c1,-0.083%
2,CCn1ncc(NC(=S)NCCc2ccccc2)c1C(N)=O,-2.3%
3,CC(C)CC(=O)Nc1nnc(S(=O)(=O)N(C)c2ccc(Cl)cc2)s1,-4.92%
4,COc1ccc(/C=N/NC(=O)CN(C2=NS(=O)(=O)c3ccccc32)c2ccccc2)cc1OC,0.459%
5,COc1ccc(/C=N/n2c(SC)nnc(C(C)(C)C)c2=O)cc1OC,-5.2%
6,c1ccc(-c2nnc(N3CCCC3)nc2-c2ccccc2)cc1,-12.7%
7,CC(O)(c1cccnc1)c1nc(-c2cccc(C(F)(F)F)c2)cs1 (stereo not given),0.004%
8,COc1ccc(CC(=O)Nc2nnc(SCc3ccccc3)s2)cc1S(=O)(=O)N1CCOCC1,-13%
9,COc1ccc(CCNC(=O)c2ccc(Cl)c(S(=O)(=O)N(C)c3ccccc3)c2)cc1,-12.1%
10,Cc1ccc(C(=O)OCC(=O)c2ccc(Br)cc2)cc1S(=O)(=O)N1CCOCC1,-11.9%
11,O=C(COC(=O)c1ccc(Cl)c(S(=O)(=O)N2CCCCCC2)c1)Nc1ccccc1,-0.876%
12,CCN(CC)S(=O)(=O)c1cccc(C(=O)NCCCN2CCOCC2)c1,0.631%
13,O=C(NCCc1c[nH]c2ccccc12)/C(=C/c1ccco1)NC(=O)c1ccco1,-0.53%
14,Cc1oc(/C=N/NS(=O)(=O)c2ccccc2)cc1Br,-12.7%
15,Cc1sc(-n2c(C)cc(/C=C3\SC(=S)NC3=O)c2C)c(C#N)c1C,-17.2%
16,O=C1C2ON(c3ccccc3)C(c3ccccn3)C2C(=O)N1c1ccc(Br)cc1 (stereo not given),-17%
17,Cn1nnnc1NCc1cccc(Cl)c1,-1.85%
18,Cc1nnc(NC(=O)c2sc3nc(-c4cccs4)cc(C(F)(F)F)c3c2N)s1,-3.55%
19,O=C(Cn1cnc2c(oc3nc4c(cc32)CCCC4)c1=O)Nc1cccc(Cl)c1,-19.7%
20,COc1ccccc1NC(=O)CSCC(=O)N1c2ccccc2CCc2ccccc21,3.81%
21,N#Cc1ccccc1NC(=O)c1cc(=O)c2ccccc2o1,-1.27%
22,NC(Cc1ccc(Cl)cc1)c1csc(NC(=O)Nc2ccccc2)n1 (stereo not given),17.3%
23,Nc1ccc(C(CC(=O)O)n2cccc2)cc1 (stereo not given),-9.59%
24,Cc1ccc(Cn2nnc3c(=O)[nH]c(C4CCN(S(=O)(=O)Cc5ccccc5)CC4)nc32)cc1,-2.02%
25,COc1cc(/C=C2/C(=O)NN(c3ccc(Cl)cc3)C2=O)ccc1OC(=O)c1ccco1,-6.33%

row,SMILES,"activity change, negative = inhibition"
1,COc1cc(/C=C2/C(=O)NN(c3cccc(Cl)c3)C2=O)cc(OC)c1O,-11.7%
2,Cc1ccc(OCC(=O)NCCS(=O)(=O)N2CCN(c3ccccc3)CC2)cc1,-4.58%
3,Cc1cccc(NC(=O)c2cccc(S(=O)(=O)N3CCc4ccccc4C3)c2)n1,-2.05%
4,COc1ccc(S(=O)(=O)N2CCCCC2)cc1NC(=O)CN1CCN(C(C)=O)CC1,-3.48%
5,CCC(=O)c1ccc(OCC(=O)Nc2cccc(S(=O)(=O)N3CCCCCC3)c2)cc1,-10.1%
6,CCc1cccc(NC(=O)Cn2c(=O)oc3cc(S(=O)(=O)N4CCOCC4)ccc32)c1,-29.4%
7,CN(CC(=O)N1CCc2ccccc21)S(=O)(=O)c1cccc2cccnc12,3.09%
8,Cc1ccc(S(=O)(=O)N(C)C)cc1NC(=O)C(C)[N+]12CCN(CC1)CC2 (stereo not given),-5.61%
9,CC1CCCN(Cc2c(O)ccc3c(=O)c(-c4nc5ccccc5s4)c(N)oc23)C1 (stereo not given),-5.96%
10,CN1C(=O)C2C=CC1C1C(=O)N(c3ccccc3)C(=O)C21 (stereo not given),-6.91%
11,Cc1ccc(S(=O)(=O)N(C)C)cc1NC(=O)CSc1nnnn1-c1ccc(O)cc1,-14.5%
12,CC1(C)Cc2nc3oc4c(NCc5ccccc5)ncnc4c3cc2CO1,-2.72%
13,CCN=c1scc(C)n1/N=C/c1cc(Br)c(O)c(Br)c1,-4.09%
14,O=C(CSc1ncn[nH]1)Nc1ccc(S(=O)(=O)Nc2ncccn2)cc1,-3.33%
15,O=C(CSc1ccc(Br)c2cccc(Cl)c12)Nc1ccc(S(=O)(=O)Nc2nccs2)cc1,-15.1%
16,COc1ccccc1COC(=O)c1cccc(S(=O)(=O)N2CCCC2)c1,-0.209%
17,COc1ccccc1[C@@H]1C(c2cccc(C)c2)=NN(c2ccccc2)[C@H]1C(=O)N1CCOC1=O,0.248%
18,O=c1cc(CN2CCc3ccccc32)c2ccc(O)cc2o1,-8.7%
19,O=C(O)Cc1ccc2c(c1)N(S(=O)(=O)c1cccs1)CC(C(=O)O)O2 (stereo not given),-14.2%
20,OCCN1CCN(c2ncnc3c2ncn3[C@H]2CN(Cc3ccncc3)C[C@@H](CO)O2)CC1,-2.24%
21,COc1ccc(CCNC(=O)CN(c2ccc(C)cc2)S(=O)(=O)c2c(C)noc2C)cc1OC,-2.72%
22,Nc1ccc2c(c1)[nH]c(=O)c1cc(N)ccc12,-0.111%
23,Cc1cc(NS(=O)(=O)c2ccc(NC(=O)Cc3ccccc3)cc2)nc(C)n1,-4.8%
24,O=[N+]([O-])c1cc(S(=O)(=O)Nc2cccc(C(F)(F)F)c2)ccc1-n1nnc2ccccc21,-21.8%
25,NS(=O)(=O)c1cccc(NS(=O)(=O)c2ccc(/C=C/C(=O)OCC(=O)c3ccccc3)cc2)c1,-0.888%

row,SMILES,"activity change, negative = inhibition"
1,CC(=O)Nc1ccc(S(=O)(=O)NC2=C(N3CCN(c4ccc(F)cc4)CC3)C(=O)c3ccccc3C2=O)cc1,-18.6%
2,COc1ccccc1NS(=O)(=O)c1cccc(NC(=O)Nc2cccc(Cl)c2)c1,-3.21%
3,O=C1C(Cl)=C(NCCN2CCOCC2)C(=O)c2ccccc21,-8.82%
4,O=C(NN=C1CCCC1)c1cc(Cl)cc(Cl)c1O,-17.8%
5,N#Cc1cc2c(nc1SCc1ccc(Cl)nc1)CCCCC2,-3.38%
6,Cc1ccc2oc(C(=O)N3CCCCCC3)c(C)c2c1,0.038%
7,O=C(CSc1ccccn1)N1CCN(S(=O)(=O)c2ccc(Cl)cc2)CC1,-7.31%
8,Cc1ccnc(NC(=O)CCC(=O)N(CC(=O)NCC2CCCO2)Cc2ccc(F)cc2)c1 (stereo not given),-1.94%
9,Cc1cc[n+](CC(=O)c2cc3ccccc3oc2=O)cc1,-3.16%
10,O=C1NC(=O)N(Cc2ccc(F)cc2)C(=O)/C1=C\c1ccoc1,-9.04%
11,COc1ccc(C(=O)N/N=C2\SCC(=O)N2Cc2ccc3c(c2)OCO3)c(OC)c1,-23.6%
12,CCNC(=S)N1CCN(CC(=O)Nc2ccc(Br)cc2)CC1,15%
13,Nc1ccccc1/C=N\N=C/c1ccccc1N,-5.39%
14,COc1ccc(CCNC(=O)CCNC(=O)N2CC(=O)Nc3ccccc32)cc1,-1.19%
15,CN(C)C1(c2nnnn2-c2ccc(Cl)cc2)CCCCC1,-6.34%
16,N#Cc1c(C#N)c(-c2ccccc2)n(-c2ccc(C(=O)O)cc2)c1N,-2.68%
17,O=C(c1[nH]c(C(F)(F)F)nc1-c1ccccc1)N1CCN(c2ccccn2)CC1,-6.13%
18,CC(=O)Nc1ccc(/C=N\NC(=O)CNS(=O)(=O)c2ccc([N+](=O)[O-])cc2)cc1,-16.2%
19,COc1ccc(/C=C/C(=O)N2CC(C)OC(C)C2)cc1OC (stereo not given),-2.82%
20,COC(=O)CSc1nnc(CNC(=O)c2cc(OC)cc(OC)c2)n1-c1ccc(F)cc1,49.8%
21,O=c1[nH]c(=S)[nH]c2c1C(c1ccc(Br)cc1)c1c([nH]c(=S)[nH]c1=O)O2,-8.68%
22,O=C(OCC(=O)N1CCCC1)c1cccs1,-3.69%
23,O=C1NCCN(C(=O)CCc2nnc(-c3ccsc3)o2)C1c1ccc(F)cc1 (stereo not given),-10.6%
24,COc1ccc(C2(CNC(=O)c3ccc(OC)c([N+](=O)[O-])c3)CCCCC2)cc1OC,-1.23%
25,O=C(O)CCCN1C(=O)/C(=C/c2ccc(-c3nc4ccccc4s3)o2)SC1=S,-4.59%

row,SMILES,"activity change, negative = inhibition"
1,Cc1ccc(-c2nn(-c3ccccc3)cc2/C=C2\SC(=S)N(CCCCCC(=O)O)C2=O)o1,46.1%
2,CC1(c2ccc(OC(F)F)cc2)NC(=O)N(CC(=O)Nc2ccc3[nH]c(=O)[nH]c3c2)C1=O (stereo not given),-3.88%
3,CC(C)CNC(=O)c1cc(S(=O)(=O)N2CCOCC2)ccc1N1CCCC1,-5.51%
4,Cc1ccc(NS(=O)(=O)c2ccc(NC(=O)CN(c3cc([N+](=O)[O-])ccc3C)S(C)(=O)=O)cc2)c(C)c1,-0.627%
5,Cc1ccccc1-c1cc2nc(NCc3ccccc3)n(C)c(=O)c2s1,10.3%
6,COC(=O)Cc1cc(=O)n(-c2nc3ccccc3s2)[nH]1,-9.29%
7,O=C(/C=C/c1ccco1)Nc1sc2c(c1C(=O)O)CCC2,0.459%
8,CC(=O)Nc1ccc(NC(=O)CSc2nc3nc(C)cc(C)c3c(=O)[nH]2)cc1,-2.41%
9,COc1ccc(-n2nnnc2SCC(=O)c2ccc(O)c(O)c2)cc1,-12.5%
10,CCC(=O)Nc1cccc(-n2nnnc2SCC(=O)c2ccc(C)c(C)c2)c1,-13%
11,CCOc1ccccc1NC(=O)CN(C)S(=O)(=O)c1cnc[nH]1,-5.79%
12,Cc1cc(SCNC(=O)c2ccccc2)nc(C(C)C)n1,-7.43%
13,COc1ccc(C(C(=O)NC2CCCCC2)N(C(=O)c2sc(C)nc2C)c2ccc(OC)cc2)cc1 (stereo not given),9.21%
14,Cc1c(Cc2ccc3c(c2)OCO3)sc(NC(=O)c2ccc3ccccc3c2)c1C(N)=O,-7.43%
15,CCOC(=O)CNC(=O)Cn1cnc2c(cnn2-c2ccc(C)cc2)c1=O,-4.81%
16,O=c1c2ccccc2c(-c2ccc(O)cc2)nn1-c1cccc(C(F)(F)F)c1,4.72%
17,CC(C)CN(C(=O)c1ccc(-n2cncn2)c([N+](=O)[O-])c1)C1CCS(=O)(=O)C1 (stereo not given),-8.25%
18,C/C(Cl)=C\Cn1c(O)c(N=O)c2ccccc21,3.06%
19,CC(=O)N1CC2(C)CN(C(C)=O)CC(C)(C1)C2=O,-4.73%
20,O=C1ON=C(c2cccc([N+](=O)[O-])c2)/C1=C/c1ccc(O)cc1,-19.1%
21,O=C(O)CC1S/C(=N/N=C/c2ccc(-c3ccc(Cl)c([N+](=O)[O-])c3)o2)NC1=O (stereo not given),-14.3%
22,Cc1ccc(-n2cccc2/C=C2/NC(=O)N(CC(=O)Nc3cccc(C)c3)C2=O)cc1,-3.09%
23,COCCNC(=O)C1CCC(CNS(=O)(=O)c2ccc3c(c2)CC(C)N3C(=O)C2CC2)CC1 (stereo not given),-4.61%
24,COc1ccc(N/C=C(\C2OC(=O)c3ccccc32)[N+](=O)[O-])cc1 (stereo not given),-6.01%
25,CCOc1cc(C2C(C(=O)OC(C)C)=C(C)N=C3SCCC(=O)N32)ccc1OC(C)=O (stereo not given),0.929%
